Source: PMC5540273 (PLoS ONE, 2017)

Tested on: FLT1
Details: concentration: 1 μM, replicates: in singlicate; n = 1
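Also: KINOMEscan kinase panel screen.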

SMILES | %Inh
FC(F)(F)c1ccc(/C=C/c2cncnc2Nc2ccc3[nH]c(Cc4ccccc4)nc3c2)cc1 [GW709199] | 12%
CN(C)Cc1ccc(-c2ccc3c(Nc4ccc(Oc5ccccn5)cc4)ccnc3c2)o1 [GW567148] | 32%
Cc1ccc(F)c(C(=O)Nc2cccc(-c3nn4ccccc4c3-c3ccnc(Nc4cccc(F)c4)n3)c2)c1F [GSK361061] | 94.5%
Cc1occc1-c1ncc(OC[C@@H](N)Cc2c[nH]c3ccccc23)cc1-c1ccc2[nH]nc(C)c2c1.O=C(O)C(F)(F)F [GSK682037] | 11%
CN(C)S(=O)(=O)c1cc(-c2ccc3nccc(-c4cccc(S(N)(=O)=O)c4)c3c2)cnc1N [GSK1669921] | 25%
COCCOCCOc1cc2ncc3c4ccc(C#N)cc4[nH]c3c2cc1OC | 17%
COc1cccc(C2=C(Nc3ccc(Cl)c(C(=O)O)c3)C(=O)NC2=O)c1 [SB-390769] | 25%
Oc1cc(Nc2ccnc3cc(I)ccc23)ccc1F [GW552771] | 44%
Cc1ccc(S(=O)(=O)Nc2ccc(Nc3nccc(Nc4cccc5[nH]ncc45)n3)cc2)cc1 [GSK581271] | 19%
Cc1ccc(C(=O)N2CC[C@@H](O)C2)cc1-n1c(C)cc(OCc2ccc(F)cc2F)c(Br)c1=O | 46%
COC(=O)Nc1nc2cc(Oc3ccc(NC(=O)Nc4cc(C(F)(F)F)ccc4F)cn3)ccc2[nH]1.Cl.Cl [GW681170] | 94.1%
COc1cc(Nc2nccc(N3CCC(NC(=O)c4cc5ccccc5s4)C3)n2)cc(OC)c1OC (stereo not drawn) [GSK1379760] | 36%
